A selection: hits, their analogues and other compounds. The true share with any hit is near 3.3%.
Smad3 inh: inhibitors of human Smad3 transcription factor binding; TR-FRET Smad3/Dy647-FoxH1 peptide binding, europium anti-His; hit rate 0.29% among 88,000; inhibition, % at 25 µM; P84022; AID 630;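 active = compounds that reduce the energy-transfer binding signal between the protein and its labelled peptide by more than half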;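 also: 0% = Smad3 plus labelled peptide maximal FRET and 100% = peptide-only background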
ERa coact inh: ER-alpha (human) coactivator binding inhibition | AID 629 | TR-FRET ER-alpha LBD / SRC-1 peptide, estradiol-bound | hit rate 1.7% among 86,000 | inhibition, % at 25.6 µM | P03372; in the data active = inhibition above about 50%;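 also: 0% = receptor plus peptide control and 100% = peptide only without receptor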
FAK blocker: inhibitors of human focal adhesion kinase. biochemical FAK kinase activity assay. hit rate 0.84% among 97,000. inhibition, %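 (tested at 7 µM)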. AID 727; in the data active = inhibition above about 19%;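 also: 0% = DMSO and 100% = reference compound high control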
Target sequence (Q05397 whole entry, looked up): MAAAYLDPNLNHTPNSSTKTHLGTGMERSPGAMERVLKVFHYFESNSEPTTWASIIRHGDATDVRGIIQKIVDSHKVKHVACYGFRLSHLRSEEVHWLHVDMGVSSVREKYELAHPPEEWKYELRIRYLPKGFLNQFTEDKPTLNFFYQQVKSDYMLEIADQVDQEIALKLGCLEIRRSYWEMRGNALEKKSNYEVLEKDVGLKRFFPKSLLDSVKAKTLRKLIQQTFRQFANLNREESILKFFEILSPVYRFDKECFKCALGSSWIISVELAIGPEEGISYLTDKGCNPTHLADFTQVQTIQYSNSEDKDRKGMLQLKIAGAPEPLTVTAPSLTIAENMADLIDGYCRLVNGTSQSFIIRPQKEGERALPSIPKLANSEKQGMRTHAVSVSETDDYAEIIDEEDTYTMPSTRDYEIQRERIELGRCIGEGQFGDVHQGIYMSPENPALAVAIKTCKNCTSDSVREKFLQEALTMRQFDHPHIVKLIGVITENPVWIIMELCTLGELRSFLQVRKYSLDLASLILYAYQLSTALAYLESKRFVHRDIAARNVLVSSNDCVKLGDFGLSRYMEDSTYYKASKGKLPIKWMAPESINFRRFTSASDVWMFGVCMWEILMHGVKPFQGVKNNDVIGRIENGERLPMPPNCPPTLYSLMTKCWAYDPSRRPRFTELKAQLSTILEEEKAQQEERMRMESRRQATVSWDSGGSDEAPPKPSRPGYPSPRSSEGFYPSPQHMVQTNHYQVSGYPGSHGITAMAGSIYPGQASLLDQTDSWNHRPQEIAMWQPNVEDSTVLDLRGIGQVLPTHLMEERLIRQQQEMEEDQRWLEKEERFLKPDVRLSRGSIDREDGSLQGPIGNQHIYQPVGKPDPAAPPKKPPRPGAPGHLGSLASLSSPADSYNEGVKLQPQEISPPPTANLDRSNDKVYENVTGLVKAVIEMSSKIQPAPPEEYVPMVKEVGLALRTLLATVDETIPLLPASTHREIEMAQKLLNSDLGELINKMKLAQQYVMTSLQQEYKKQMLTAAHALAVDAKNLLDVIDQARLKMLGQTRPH
ERb coact inh: ER-beta (human) coactivator binding inhibition. TR-FRET ER-beta LBD / SRC1-Cy5 peptide binding; receptor agonist-loaded with 1 µM estradiol. hit rate 1.3% among 86,000. AID 633. Q92731. inhibition, % at 25.6 µM;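 active = compounds whose percent inhibition of the receptor-coactivator binding signal exceeds about 50% in the single-dose screen, limit read from the data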;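 also: 0% = receptor plus peptide wells without compound and 100% = peptide-only wells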
ERa coact pot: ER-alpha (human) coactivator binding potentiation; coactivator binding (% of control), % at 25.6 µM; TR-FRET ERalpha-LBD/SRC-Cy5 coactivator binding, 2 h; 100 = basal binding, no effect; hit rate 1.3% among 86,000; AID 639; P03372; in the data active = activity above about 200%;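 also: binding measured in presence of low estradiol as agonist stimulus; 0% = peptide alone without receptor and 100% = receptor with peptide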
* hit, by the source's call; . = no result shown; [ ] = dose if it differs, or a comment.

SMILES	Smad3 inh	ERa coact inh	FAK blocker	ERb coact inh	ERa coact pot
O=C1CN(C(=O)c2cccs2)c2ccccc2N1	7.9	2.1	0.7	14.0	965.9*[fluorescence artefact?]
Cn1c(=O)c2c(ncn2CC(O)CO)n(C)c1=O (stereo not given)	-2.7	-1.1	.	1.5	127.5
C/C(Nc1ccc(Cl)cc1)=C(/C#N)C(N)=O	7.0	-0.8	2.7	-1.3	90.2
Cc1ccc(S(=O)(=O)CCC(=O)OCC(=O)Nc2ncc(Cl)cc2Cl)cc1	3.3	-4.0	2.1	5.1	108.1
O=C(O)c1c(-c2c3ccc(=O)cc-3oc3cc(O)ccc23)cc2ccccc2c1-c1ccccc1	22.0	.	.	.	.
COc1ccccc1NC(=O)C1=C(C)NC(SCC(=O)c2ccc(C)cc2)=C(C#N)C1c1ccco1 (stereo not given)	9.1	-4.0	-3.5	-1.8	202.7*
Cc1nc(SCC(=O)Nc2ccc(C)c(F)c2)c2oc3ccccc3c2n1	17.1	-35.1	-81.9	-37.6	840.3*[fluorescence artefact?]
O=C1CN(C(=O)c2ccccc2F)c2ccccc2N1	9.2	-7.4	1.1	0.1	157.3
COCCOC(=O)c1[nH]c2c(c1C)C(=O)CC(c1ccc(F)cc1)C2 (stereo not given)	-4.4	2.3	-1.3	-7.2	122.5
Cc1ccc2c(c1)N(CC(=O)NC1CCCc3ccccc31)C(=O)CO2 (stereo not given)	-4.4	66.8*	3.2	17.3	92.7
Cc1cccc2cc3ccc4ccccc4c3cc12	5.3	.	.	.	.
COc1ccc(Br)cc1/C(C)=N/NC1=NCCN1	4.4	32.3	0.7	-4.0	97.2
CCOC(=O)c1ccc(NS(=O)(=O)c2ccc(SC)cc2)cc1	5.4	19.4	-3.3	-1.8	49.9
CCNc1ccc2noc3c2c1C(=O)c1ccccc1-3	3.7	-2.4	48.6*	4.8	176.8
O=S(=O)(c1ccc2oc(-c3ccncc3)nc2c1)c1ccc2oc(-c3ccncc3)nc2c1	22.5	10.2	.	51.0*[fluorescence artefact?]	236.8*[fluorescence artefact?]
Nc1nonc1NC(=O)CSc1ncccc1C(=O)O	13.8	-1.7	-6.6	63.8*	100.9
CCOC(=O)COn1c(=O)c(=O)n(O)c2ccccc21	11.2	36.0	.	50.1*[fluorescence artefact?]	74.2
Cc1ccc(-c2noc(CCC(=O)NCC3CCCO3)n2)cc1 (stereo not given)	-2.2	-3.0	-3.5	-20.1	93.4
CC[C@H]1CN(C)[C@@H]2Cc3c([nH]c4ccccc34)C(=O)C[C@H]1[C@H]2C(=O)OC	1.2	.	.	.	.
COc1ccc(OC)c(/C=c2\sc3nc(-c4cccs4)nn3c2=O)c1	-5.3	39.0	-0.2	17.5	73.8
CN(C)CCSCCO	0.6	.	.	.	.
COc1ccc(N(CC(=O)NCc2ccco2)S(C)(=O)=O)cc1	-2.6	-7.0	-9.7	99.0*[fluorescence artefact?]	96.3
CCn1c2ccccc2c2nnc(NCCCO)nc21	-4.6	.	.	.	.
O=C1CCCc2sccc2N1	0.8	0.6	-1.2	5.9	102.4
COc1ccc2c(-c3ccccc3)cc3nnnn3c2c1	-1.3	17.4	-10.8	16.3	205.9*
SMILES	Smad3 inh	ERa coact inh	FAK blocker	ERb coact inh	ERa coact pot
Cc1cc(NC(=O)CSc2nc(-c3cccnc3)ccc2C#N)no1	-0.8	-9.4	3.5	-6.1	112.2
Cc1nc2c(c(=O)n1CC1CCCO1)c1nc3ccccc3nc1n2CCC(C)C (stereo not given)	8.8	75.6*	.	22.7	87.8
O=CN[C@@H](Cc1cnc[nH]1)C(=O)O	-0.2	.	.	.	.
O=S1(=O)OC(c2ccc(O)cc2)(c2ccc(O)cc2)c2ccccc21	97.0*	.	.	.	.
COc1ccc(-n2nnnc2Sc2ccc(S(=O)(=O)N3CCOCC3)cn2)cc1	9.8	-3.6	.	-7.6	113.0
COCCOC(=O)c1[nH]c2c(c1C)C(=O)CC(c1ccco1)C2 (stereo not given)	1.6	51.3*	.	50.0	138.8
N=C(N)SCCCN	-16.2	.	.	.	.
N#CCCN1CCn2c1nc1ccccc12	-2.6	-9.6	1.4	-9.2	200.3*
CC1(C)Cc2nc3sc4c(SCC(=O)NCc5ccccc5)ncnc4c3cc2CO1	-25.1	27.8	-7.4	41.6	431.1*[fluorescence artefact?]
COc1ccc(C(N)CCc2ccc(C)o2)cc1 (stereo not given)	4.2	95.1*[fluorescence artefact?]	8.7	74.1*	19.1
Cn1c(=O)c2c(nc(NCCc3ccccc3)n2CC(=O)NCCc2ccccc2)n(C)c1=O	1.8	17.3	2.1	33.5	229.1*[fluorescence artefact?]
CCn1c(Cc2ccc(OC)cc2)nnc1SCC(=O)N1CCN(c2ccccc2)CC1	2.8	-8.2	0.4	-13.9	590.8*[fluorescence artefact?]
Cc1cc(C)cc(OCC(=O)Nc2cccc(C(=O)O)c2)c1	7.6	1.3	-2.3	-1.0	103.5
COC(=O)C(NC(=O)CCc1c(C)nc2ncnn2c1C)C(C)C (stereo not given)	3.5	-7.9	2.3	66.3*[fluorescence artefact?]	84.8
COc1ccc(Cl)cc1NC(=O)CSc1ncnc2c1oc1ccccc12	2.3	37.8	.	15.9	229.8*
O=C(CCC(=O)Nc1nnc(C2CCCCC2)s1)NCc1cccs1	5.6	-1.0	5.5	-7.5	104.0
C[C@H](CCC(=O)O)[C@H]1CC[C@@]2(C)[C@@H]3C(=O)C[C@H]4C(C)(C)[C@@H](O)CC[C@]4(C)[C@H]3C(=O)C[C@]12C	-11.3	.	.	.	.
Cc1sc2nc(SCC(=O)NCc3ccco3)n(-c3ccccc3)c(=O)c2c1C	-55.7	14.6	-41.2	6.0	229.1*[fluorescence artefact?]
CCOC(=O)c1ccc(NC(=O)CSc2nnc(COc3ccccc3)n2C)cc1	8.6	13.5	-0.4	7.7	178.1
CCN(CC(=O)NC1CCCCCC1)S(=O)(=O)c1ccccc1	7.9	5.8	3.0	4.8	109.2
CCn1c(=O)c(C(=O)Nn2c(C)nc3ccccc3c2=O)c(O)c2ccccc21	19.4	4.6	.	3.8	115.3
COc1cccc(OCC(=O)Nc2c(C(=O)Nc3ccc(OC)cc3OC)oc3ccccc23)c1	12.6	72.9*[fluorescence artefact?]	.	50.1*[fluorescence artefact?]	219.8*[fluorescence artefact?]
CC1CCc2c(sc(NC(=O)c3ccc(Cn4cc([N+](=O)[O-])cn4)o3)c2C#N)C1 (stereo not given)	-3.4	60.9*	18.6	63.8*	69.8
O=c1c2c3nc4ccccc4nc3n(CC3CCCO3)c2ncn1CCc1ccccc1 (stereo not given)	4.2	-4.1	.	-3.6	96.6
COc1ccc(C(=O)c2sc(Nc3ccccc3)c(C(=O)Nc3ccc(OC)c(OC)c3)c2N)cc1	.	.	0.3	.	.
SMILES	Smad3 inh	ERa coact inh	FAK blocker	ERb coact inh	ERa coact pot
Nc1nc(N)c2nn(-c3ccc(C(=O)O)cc3)nc2n1	14.7	.	.	.	.
Cc1ccc(-c2nnn(CC(=O)NCC3CC3)n2)o1	3.0	-3.2	2.1	-14.4	102.7
CCOC(=O)C1=C(C)OC(N)=C(C#N)C1C1CCCCC1 (stereo not given)	-6.4	8.9	.	12.8	74.5
N#Cc1ccccc1Cn1c(=O)n(CCC(=O)NCc2ccco2)c(=O)c2ccccc21	7.7	-8.8	.	-3.5	127.6
COCCCNC(=O)Cn1cc2c(n1)CCC(C)C2 (stereo not given)	15.0	12.9	.	-0.7	205.4*
CN(C)c1ccc(C=Nc2ccc(N(C)C)cc2)cc1	1.2	-20.9	7.1	58.0*[fluorescence artefact?]	77.8
O=C(Cn1cnc2c(nnn2-c2ccc(F)cc2)c1=O)NCC1CCCO1 (stereo not given)	-0.6	6.5	-0.5	9.0	94.8
CCCn1c(=O)c2ccccc2n2c(SCN3C(=O)c4ccccc4C3=O)nnc12	4.8	-3.2	.	96.0*[fluorescence artefact?]	111.1
OC[C@@H](O)CNc1ncnc2ccccc12	-9.1	.	.	.	.

Screens from PubChem BioAssay.
